Laboratory results from PubChem BioAssay AID1347423 (Functional Genomics Laboratory (NCATS/FGL), 2020).
In all, about 52,000 sequences went through this assay and about 210 (0.4%) were called active.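 The calls were made as follows: active = gene whose silencing raises cell survival under the drug, median off-target-corrected z-score across its silencing RNAs 2 or more; inactive = the rest.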 The entries come from a sample that favours actives as a whole.

Test: Resistance to Poly (ADP-Ribose) Polymerase inhibitor: Gene Identification via Genome-wide siRNA Screen
Conditions: mouse BRCA2 R2336H ES cells, olaparib, CellTiter-Glo viability; hits give high values
Method in brief: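 Genome-wide siRNA screen (3 siRNAs/gene, 20 nM) in mouse ES cells carrying hypomorphic BRCA2 R2336H; olaparib 500 nM added 48 h post-transfection, CellTiter-Glo viability 72 h later. Normalized to plate-median negative control; MAD z-scores, gene median, seed-adjusted.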

Q: Which z-score does the source give for GGAAUGUUCUGUCGCUAUGTT against Nrp1 here?
A: 0.0552 (inactive)

Q: Which z-score does the source give for GGCUUUUUCCUCUACCCACTT against Trhde here?
A: 0.762 (inactive)

Q: For GGAUGAUGAGAGAAACAAATT against Jak1, which z-score is on record?
A: 2.1 (active)

Q: Which z-score does the source give for CGAAAGAAGGUGAGGGCUCTT against Ppp1r9a here?
A: -0.95 (inactive)

Q: For CCGUCUAUACAUCUUUCCATT against D630005B22Rik, which z-score is on record?
A: -1.51 (inactive)

Q: Which z-score does the source give for “GGAGCCGAGUACAACAUCATT against Galgt1” here?
A: 0.763 (inactive)

Q: For GGAGUUUGCCACAAUUGUUTT against 2810408E11Rik, which z-score is on record?
A: -1.26 (inactive)

Q: Which z-score does the source give for CCCUACCUUGAACGAGUACTT against Apoa1 here?
A: 0.773 (active)

Q: With “GGGCACAACUUCAACAGCUTT against Cklfsf8” as the sequence, how does the z-score read?
A: 1.53 (inactive)

Q: For “CGUAGCAAUCUUGGUUGCUTT against Hoxa3”, which z-score is on record?
A: 0.734 (inactive)

Q: Which z-score does the source give for “CCCUGAACGAAUAAUCGGCTT against Cbx3” here?
A: -0.637 (inactive)

Q: For GGUUAUUAAGAGCACUUUCTT against Catsper3, which z-score is on record?
A: -0.553 (inactive)

Q: With “GGCCUUCUCUGACUUUCUGTT against D430030K24Rik” as the sequence, how does the z-score read?
A: 3.28 (active)

Q: Which z-score does the source give for GGUGGAAUGAAAUAUGAAGTT against Ptp4a1 here?
A: 0.0271 (inactive)

Q: With GCUGAACUAUAACUUGAAATT against Stat1 as the sequence, how does the z-score read?
A: 0.735 (inactive)

Q: Which z-score does the source give for “GCUAGUGGUAAGUCAACCATT against D6Ertd349e” here?
A: -0.584 (inactive)

Q: For GGGAAGUCACUUUUGUUCCTT against Top2a, which z-score is on record?
A: -1.25 (inactive)

Q: Which z-score does the source give for CGAUAAUUUGGCUAAGUAUTT against Pip5k3 here?
A: 0.0345 (inactive)

Q: For GGUGGUCUGGUUCAAGGAUTT against Mylk, which z-score is on record?
A: -0.558 (inactive)

Q: Which z-score does the source give for “GAUCACAGUCACGAUAUAATT against Prss19” here?
A: -1.28 (inactive)

Q: With “GGAAAGCUACUGUCAGAGUTT against Olfr473” as the sequence, how does the z-score read?
A: 0.453 (inactive)

Q: Which z-score does the source give for “GGGAUACCAUGGGAAUAGUTT against Vps52” here?
A: 0.468 (inactive)

Q: Which z-score does the source give for CGAAGGGACCGAAGAAUCCTT against 5730538E15Rik here?
A: -0.602 (inactive)

Q: With GCCAUUAAUAAUCAGUACUTT against Sh2bpsm1 as the sequence, how does the z-score read?
A: 0.686 (inactive)

Q: With GCCUUCAAAUGAAGGAAGGTT against Olfr699 as the sequence, how does the z-score read?
A: -0.519 (inactive)

Q: With GCUAUCAACAAUCUUCGAATT against Azi1 as the sequence, how does the z-score read?
A: 0.37 (inactive)

Q: Which z-score does the source give for GGCCAAAUUCUUCAGCAGATT against Rpl27a here?
A: -2.82 (inactive)

Q: With GGUGUCUGUCAUGACCAUGTT against Tie1 as the sequence, how does the z-score read?
A: 2.02 (inactive)

Q: With GGACCAACAUAACCUCUACTT against BC037432 as the sequence, how does the z-score read?
A: 0.0137 (inactive)

Q: For GACAAAUAGUGCAGGAGGATT against 2310069N01Rik, which z-score is on record?
A: 0.444 (inactive)

Q: Which z-score does the source give for GGAAGACAUGAAAUUGUUCTT against Psma3 here?
A: -2.92 (inactive)

Q: For GGAGAUGAACAAGGACCUATT against Apoa1, which z-score is on record?
A: 1.02 (active)

Q: With “CCAUUUAACCGUAAGACGUTT against Krtap8-2” as the sequence, how does the z-score read?
A: 0.535 (inactive)

Q: Which z-score does the source give for “GGAUCACUACCAUGAAAACTT against Bace1” here?
A: -0.551 (inactive)

Q: With “GCAUUUCUUUCUUGCCUUCTT against Olfr1276” as the sequence, how does the z-score read?
A: 0.613 (inactive)

Q: With “GGAAGGAAGAAAAAAUAGUTT against Acat1” as the sequence, how does the z-score read?
A: -0.146 (inactive)

Q: Which z-score does the source give for GGAACAGGACUUUUGAUAATT against 2700050F09Rik here?
A: 1.03 (active)

Q: For GGUCUCCCUUCAGUAUGAGTT against Ela3b, which z-score is on record?
A: 2.47 (active)

Q: Which z-score does the source give for GGAAUUGUACAAAUGACCUTT against Adam29 here?
A: -0.0465 (active)

Q: Which z-score does the source give for GGGAUGCUUUUGGCCCAAATT against 1110008J03Rik here?
A: -0.285 (inactive)

Q: For GGAAAUACGGCUUCAUCUATT against Cyp26a1, which z-score is on record?
A: 0.936 (inactive)

Q: With GGGCUAUUAAAUGAUUUCATT against Pax1 as the sequence, how does the z-score read?
A: -0.101 (inactive)

Q: For CCUAUGCUAUGUAGUUUAATT against Adam21, which z-score is on record?
A: 0.555 (active)

Q: Which z-score does the source give for GGAUGUCAGCUGGUGGUUATT against Tmprss6 here?
A: -0.447 (inactive)

Q: For GGUUCCAACAAUUGUAAAGTT against Chl1, which z-score is on record?
A: 2.35 (active)

Q: Which z-score does the source give for GGGCUACAGCAUGUAUGAGTT against BC057627 here?
A: 2.38 (active)

Q: With “GGCACCUAACGACUUCAACTT against Pygm” as the sequence, how does the z-score read?
A: 0.366 (inactive)

Q: Which z-score does the source give for GGUUGAAUAUUGAAUGGAATT against 9130422G05Rik here?
A: 0.44 (inactive)

Q: Which z-score does the source give for GGGUUUUUUUUUUCCUUCCTT against Hsd17b1 here?
A: 1.88 (active)

Q: With CGUGGGAUUUAAUGAUCAATT against Nid2 as the sequence, how does the z-score read?
A: 0.787 (inactive)

Q: Which z-score does the source give for GGCAAAAAAAACUGCUAUATT against Gpr128 here?
A: 0.0555 (active)

Q: Which z-score does the source give for GGACCUCAGCGAAGACAAUTT against BC034097 here?
A: 2.03 (active)

Q: Which z-score does the source give for GGAGUUCAUUCUGAAUCAGTT against Etohi2 here?
A: -0.817 (inactive)

Q: With CGCGGGAUGAAGGAUAUAATT against LOC432589 as the sequence, how does the z-score read?
A: -2.23 (inactive)

Q: Which z-score does the source give for CCAACUGUAGAUGUAUAUATT against Pmp22 here?
A: 0.0495 (inactive)

Q: Which z-score does the source give for GCUUCUAAGCCGAAGGCCATT against Hist1h1d here?
A: 0.442 (inactive)

Q: With “GGGUUUCUGUUAAUCCACATT against Hist1h3g” as the sequence, how does the z-score read?
A: -1.25 (inactive)

Q: Which z-score does the source give for GCGAGUCGCUCAUAGUGAATT against AW822216 here?
A: 0.476 (inactive)

Q: With GGCACACGGUUUUCAUUAATT against Pcdhb5 as the sequence, how does the z-score read?
A: -0.354 (inactive)

Q: For GGAGUGUGAUCAAGUUCAUTT against Eya4, which z-score is on record?
A: 0.648 (inactive)

Q: Which z-score does the source give for GGAAGAUUUUUCAAAGGAUTT against Itgb6 here?
A: 2.51 (active)

Q: With GCCAGCAACAGGAUGAUAUTT against Prkwnk1 as the sequence, how does the z-score read?
A: -1.02 (inactive)

Q: Which z-score does the source give for GGAUGCUGUAACACUUUAUTT against Bcl6 here?
A: -1.71 (inactive)

Q: Which z-score does the source give for CCCUCCAAGAUAGAAGCGGTT against 2610021K21Rik here?
A: 0.124 (inactive)

Q: With “GCGGCAGAUCUUCGAUUUCTT against 2610200G18Rik” as the sequence, how does the z-score read?
A: -0.616 (inactive)

Q: For CCUUGUAUCCUUAAUCCUCTT against Ppt1, which z-score is on record?
A: 0.555 (inactive)

Q: Which z-score does the source give for “GGAAACAACGGAUCCAAAATT against Plcb3” here?
A: 2.47 (active)
